Assay outcomes as filed in PubChem.
A selection: hits, their analogues and other compounds. The true share with any hit is near 8.2%.
SW480 rerep – DNA re-replication induction in SW480 cells; SW480 DNA re-replication, Hoechst DNA content imaging, 48 h; Potency, µM (doses to about 46.1 µM), inactives show top-dose re-replication activation, actives largely listed as activators; actives 1.8% (n = 340,000); AID 624297; also: % of control where 0% means no effect; nearly all actives have a fitted effect of over 55% in size
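SW480 cells exposed to compounds for 48 hr at 37 C, 5% CO2, then Hoechst-stained 40 min. Nuclear DNA content imaged by fluorescence scanning (405 nm excitation, 500-530 nm emission); re-replication scored as increased high-intensity nuclei.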
MCF10A rerep – induces DNA re-replication in MCF 10a normal breast cells. MCF 10A DNA re-replication, Hoechst nuclear intensity, 48 h. Potency, µM (highest dose often 46.1 µM), inactives show at the highest dose activity, positive = re-replication, most hits filed as activators. actives 2.9% (n = 350,000). AID 624296; also: % of control where 0% means no effect; nearly all actives have a fitted effect of over 50% in size
ELG1 repair inh – ELG1-dependent DNA repair inhibition; HEK293T ELG1-luciferase reporter, luminescence, 16 h; DNA damage induced by 5-fluorouridine; Potency, µM (series often up to 46.1 µM), for inactives: top-dose activity change, negative = inhibition, hits mostly inhibitors; actives 2.3% (n = 330,000); AID 504467; also: % is scaled to controls: 0 for no effect and ±100 for the full control effect; nearly all actives have a fitted effect of over 55% in size
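Reporter activity after DNA damage by 5-fluorouridine is monitored. Compound-treated cells incubate 16 hr at 37 °C, then ONE-Glo is added for 30 min before luminescence reading.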
KB-3-1 cytotox – KB-3-1 parental cell cytotoxicity; actives 1.4% (n = 400,000); KB-3-1 viability, CellTiter-Glo ATP luminescence, 72 h; Potency, µM (titrated, usually from 46.1 µM), actives largely listed as cytotoxic; also: % is scaled to controls: 0 for no effect and ±100 for the full control effect; nearly all actives have a fitted effect of over 60% in size
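Cytotoxicity measured as CellTiter-Glo luminescence after 72 h at 37 C. Compound titrations were pinned onto drug-naive KB-3-1 parental adenocarcinoma cells grown in DMEM with 10% FBS, and normalized data fitted to concentration-response curves.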
KB-V1 MDR tox – kills drug-selected multidrug resistant KB-V1 cells. KB-V1 MDR cells viability, CellTiter-Glo, 72 h. Potency, µM (top dose mostly 46.1 µM), usual class: cytotoxic. actives 3.4% (n = 400,000). AID 1347076; also: % is scaled to controls: 0 for no effect and ±100 for the full control effect; nearly all actives have a fitted effect of over 60% in size
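KB-V1 cells (P-gp-expressing MDR subline of KB-3-1) in phenol-red-free DMEM with 10% FBS were exposed to library compounds over a concentration series for 72 h at 37 degrees C. Viability read by CellTiter-Glo luminescence; concentration-effect curves fitted after normalization.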
Starred values were filed as active, the others as inactive; i = inactive; u = inconclusive; x = no result given; [ ] = dose if it differs, or a comment. Calls follow the shape of the dose curve; as a rule, active = well fitted curve in the direction sought with a large enough effect; inconclusive = small, poorly fitted or top-dose-only effect, or another doubt; inactive = no such curve, though single readings can be large; an effect the other way counts as inactive or inconclusive. Potency is read from the fitted curve at half-maximal effect.

SMILES | SW480 rerep | MCF10A rerep | ELG1 repair inh | KB-3-1 cytotox | KB-V1 MDR tox
O=C(N/N=C/c1sc(N2CCOCC2)nc1-c1ccccc1)c1ccccc1F | 0.1% | u | u | i | i
O=C(Nc1cccnc1Cl)c1cc([N+](=O)[O-])ccc1Cl | u | u | u | i | i
O=C(Nc1cnn(C23CC4CC(CC(C4)C2)C3)c1)c1cnn2c(C(F)(F)F)cc(-c3ccco3)nc12 | -15.0% | -14.6% | u | i | 8.2µM*
CC(=O)c1sc(NC(=O)C2(F)C(F)(F)C(F)(F)C(F)(F)C(F)(F)C2(F)F)nc1C | 0.4% | 9.2µM* | u | u | 7.31µM*
CN(C)c1ccc(/C=C/c2nc3ccccc3s2)cc1Cl | x | x | x | i | i
COC(=O)C1NN=C(C(=O)c2ccc(Cl)cc2)C1c1ccc(OC)cc1 (stereo unspecified) | -1.5% | -24.6% | u | i | u
O=C(COC(=O)Cc1c(Cl)cccc1Cl)NCc1ccccc1 | x | x | x | i | i
O=C(Nc1ccc(F)c(Cl)c1)c1cc(C2CCCN(C(=O)c3cccs3)C2)on1 (stereo unspecified) | x | x | x | i | i
COc1ccc(C(=O)Nc2cc(C)nn2-c2nc3ccccc3[nH]2)c(OC)c1 | -44.3% | u | 23.1µM* | i | i
CCN(CC)c1ccc(C=Nc2ccc(C)cc2C)c(O)c1 | -5.8% | 19.0% | u | i | i
COc1ccccc1NC(=O)Nc1nc(CC(=O)NCc2ccc(F)cc2)cs1 | u | u | u | i | i
Cc1ccc(NC(=O)CSc2nnc(CNC(=O)c3ccco3)n2C)cc1 | 0.0% | u | 12.5% | i | i
CC1CCCN(S(=O)(=O)c2ccc(C(=O)Nc3nnc(-c4ccco4)o3)cc2)C1 (stereo unspecified) | u | 20.1% | u | u | 7.31µM*
O=C(NNC(=O)C1CCN(S(=O)(=O)c2ccccc2)CC1)c1ccccc1O | u | 2.3% | -12.9% | i | i
COc1ccc(NC(=O)CSc2oc(-c3ccco3)nc2S(=O)(=O)c2ccc(Br)cc2)c(OC)c1 | x | x | x | i | i
Cc1[nH]c2ccccc2c1/C=N/Nc1ccc([N+](=O)[O-])cc1S(=O)(=O)Nc1ccc(Cl)cc1 | -2.4% | 8.9% | u | u | u
Cc1ccc(NC(=O)C2C3CCC(O3)C2C(=O)O)cc1Cl (stereo unspecified) | -4.5% | u | 29.7% | u | i
O=c1c2cc(F)ccc2sn1-c1ccccc1 | u | u | u | u | i
CC(C)(O)CC[C@H](OC(=O)c1ccccc1)[C@](C)(O)[C@H]1CC[C@@]2(O)C3=CC(=O)[C@@H]4C[C@@H](O)[C@H](O)C[C@]4(C)C3CC[C@]12C (stereo partly specified) | -8.7% | -0.7% | -1.8% | i | i
CN(C)C=Nc1ncc2c([nH]c3ccccc32)c1C#N | 15.3% | 28.8% | u | u | 7.31µM*
O=C(C1CCN(S(=O)(=O)N2CCOCC2)CC1)N1CCN(c2ccccc2F)CC1 | 0.5% | 2.4% | -9.2% | i | i
Cc1ccc(-n2cc3c(-c4cccc(Br)c4)nnc(C)c3n2)cc1 | -0.5% | 13.8% | -12.6% | u | 16.4µM*
COc1ccc(/C=C2\Sc3ccc(C(=O)NC4CC4)cc3N(C)C2=O)cc1OC | 7.8% | u | 11.6µM* | i | u
Cc1ccc2nc(NC(=O)C3CCN(S(=O)(=O)c4cccnc4)CC3)sc2c1 | 0.2% | 9.9% | 16.4µM* | u | u
CN1C(=O)C(CC(=O)Nc2ccc(Cl)cc2)N(Cc2ccco2)C1=S (stereo unspecified) | 139.6% | 20.6µM* | -6.6% | i | i
SMILES | SW480 rerep | MCF10A rerep | ELG1 repair inh | KB-3-1 cytotox | KB-V1 MDR tox
CCC(C)NC(=O)c1ccc(COc2ccccc2Cl)cc1 (stereo unspecified) | 1.7% | 3.0% | 29.8% | i | 20.6µM*
CN(C)c1ccc(C(=S)Nc2ccccc2)cc1 | u | 2.7% | u | i | i
COc1cc(-c2cc(C(=O)NCCc3ccc(S(N)(=O)=O)cc3)c3ccccc3n2)cc(OC)c1OC | -5.2% | -8.5% | 4.11µM* | i | i
CC(C)(C)C(=O)Nc1ccc(Sc2ccc([N+](=O)[O-])cc2)cc1 | 22.9% | u | u | i | 20.6µM*
COC(=O)c1ccc(C)c(NS(=O)(=O)c2ccc(C)c([N+](=O)[O-])c2)c1 | -0.4% | u | -0.2% | i | i
Nc1nc(N)c(-c2ccccc2)s1 | -1.5% | -0.1% | x | i | i
CCOc1ccccc1N1CCN(C(=O)CCNS(=O)(=O)c2ccccc2F)CC1 | -4.5% | 0.2% | 14.9% | i | u
CCn1c(SCC(=O)N2CCN(c3ccc(F)cc3)CC2)nnc1-c1ccncc1 | -9.6% | -3.4% | u | i | 18.4µM*
CC(C)(C)c1ccccc1OCC(=O)Nc1ccccc1C(=O)NCc1cccnc1 | 9.7% | u | u | i | 18.4µM*
COc1cccc(NC(=O)CSc2nc3c(oc4ccccc43)c(=O)n2Cc2ccco2)c1 | x | x | x | i | i
Cc1ccc(N=Cc2nc(-c3ccc(C)cc3)oc2O)cc1 | u | 6.51µM* | 9.0% | i | i
CN1CCN(NC(=O)/C=C/c2ccc(C(C)(C)C)cc2)CC1 | -1.6% | -4.8% | 8.3% | i | i
O=C(Nc1cccn(Cc2c(F)cccc2Cl)c1=O)NC1CCCCC1 | 18.4µM* | 20.6µM* | u | 2.59µM* | u
COc1cc2c(cc1OC)CN(C(=O)/C=C/c1ccccc1[N+](=O)[O-])CC2 | 16.4µM* | 13µM* | 13µM* | u | i
COc1ccc(C=NNC(=S)NN=Cc2ccc(OC)c(OC)c2)cc1OC | u | u | x | 0.461µM* | 0.231µM*
O=c1oc2ccccc2cc1-c1csc(Nc2nc3c(F)cccc3s2)n1 | x | 5.8µM* | u | 16.4µM* | u
COc1ccc(/C(C)=N/OCC(=O)Nc2nc3ccccc3s2)cc1OC | -115.1% | u | u | u | 14.6µM*
CCCn1c(N)c(C(=O)CSc2ncc(C(F)(F)F)cc2Cl)c(=O)[nH]c1=O | 22.5% | 16.4µM* | -2.6% | i | u
COc1ccc(-c2nc(CCNC(=O)c3cccs3)cs2)cc1 | 2.1% | 0.7% | 20.6µM* | i | i
c1ccc(Nc2nc(N3CCOCC3)nc(N3CCOCC3)n2)cc1 | 18.5% | u | u | 16.4µM* | u
CSCCC1NC2(C(=O)Nc3c(Cl)cccc32)[C@@H]2C(=O)N(C3CCCC3)C(=O)[C@H]12 (stereo partly specified) | -4.4% | 4.0% | u | i | i
N#Cc1ccc(NC(=O)Nc2ccc(Cl)cc2)cc1 | 1.5% | -1.8% | u | 20.6µM* | u
O=C(CN1C(=O)NC2(CCCC2)C1=O)OCc1ccc(Br)cc1 | -34.3% | 5.5% | 7.1% | i | i
COc1ccc(N(C)S(=O)(=O)c2cccc(C(=O)Nc3nnc(C)s3)c2)cc1 | -13.2% | u | u | i | i
